# Results published in PubChem BioAssay (EPA / NIEHS).
# Inconclusive results are not listed. Calls of active or inactive are those of the source. How the source made its calls, unless noted: active means hit-call score of the fitted dose curve at least 0.9, where 1 is the maximum; inconclusive means response in the unintended direction; inactive means score below 0.9.
# Test: CCTE_Shafer_MEA_dev_per_network_spike_spike_number_mean: CCTE's Neural Network Formation Assay for Mean Number of Spikes in a Network Spike, Shafer Lab (AID 2284053; active means hit-call score of the fitted dose curve at least 0.9, where 1 is the maximum; inactive means score below 0.9)
# Conditions: not given
# Procedure, shortened: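 First, rat cortical cells (1.5 x 10^5/well) were seeded onto MEA wells; second, dosing began at plating and was refreshed on DIV 5 and 9; finally, network-spike spike counts across DIV 5–12 were summarized as AUC.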
row,SMILES,outcome
1,COP(=O)(OC)SCN1C(=O)c2ccccc2C1=O,inactive
2,CP(=O)(O)CC[C@H](N)C(=O)O,inactive
3,CC(=O)[O-].[Tl+],inactive

# Test: CCTE_Shafer_MEA_dev_per_network_spike_spike_percent: CCTE's Neural Network Formation Assay for Percent of Spikes in a Network Spike, Shafer Lab (AID 2284054; active means hit-call score of the fitted dose curve at least 0.9, where 1 is the maximum; inactive means score below 0.9)
# Conditions: not given
# Procedure, shortened: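 Metric: fraction of spikes falling in a 0.05 s window at network-spike peaks. Recordings were made on days 5, 7, 9 and 12 and collapsed by trapezoidal AUC. Cultures were rat cortical neurons on MEA plates, dosed continuously from plating, re-dosed at media changes.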
SMILES,AC50,outcome
C[n+]1ccc(-c2cc[n+](C)cc2)cc1,1.81 µM (active),
CCOP(=S)(OCC)SCS(=O)C(C)(C)C (stereo unspecified),,inactive
CC1(C)[C@H](C=C(Cl)Cl)[C@H]1C(=O)OCc1c(F)c(F)cc(F)c1F,12.8 µM (active),
CCOP(=O)(OCC)OC(Cl)C(Cl)(Cl)Cl (stereo unspecified),2.25 µM (active),

# Test: UKN5_HCS_SBAD2_cell_viability: Viability Assessment in the University of Konstanz (UKN) Leist Lab Neurite Outgrowth Assay in human iPSC-derived immature Dorsal Root Ganglia Neurons (UKN5) (AID 2284056; active means hit-call score of the fitted dose curve at least 0.9, where 1 is the maximum; inactive means score below 0.9)
# Conditions: not given
# Procedure, shortened: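 iPSC-derived immature peripheral neurons (SBAD2) seeded on Matrigel with CHIR99021, SU5402 and DAPT, dosed 1 h later for 24 h. Viability from Hoechst H-33342 and calcein-AM live staining, high-content imaging; bidirectional fit versus DMSO.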
SMILES,outcome,AC50
C[n+]1ccc(-c2cc[n+](C)cc2)cc1,inactive,
C/C(=C/C=C/[C@@H](C)C(=O)O)[C@H]1CN[C@H](C(=O)O)[C@H]1CC(=O)O,inactive,
CP(=O)(O)CCC(N)C(=O)O (stereo unspecified),inactive,
[O-][Cl+3]([O-])([O-])O,inactive,
C[n+]1ccc(-c2ccccc2)cc1,inactive,
CC(=O)[O-].CC(=O)[O-].O.O.O.[Pb+2],,17.7 µM (active)

# Test: CCTE_Shafer_MEA_dev_LDH: CCTE's Lactate Dehydrogenase Assay for Cytotoxicity in the Neural Network Formation Assay, Shafer Lab (AID 2284068);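 further: exposure for twelve days from plating with re-dosing on DIV 5 and 9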
# Conditions: not given
# Procedure, shortened: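 Developing rat cortical networks on MEA plates are exposed to compound for 12 days from plating. LDH activity is measured spectrophotometrically, with DMSO as baseline.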
SMILES,AC50,outcome
C[n+]1ccc(-c2cc[n+](C)cc2)cc1,1.71 µM (active),
C/C(=C/C=C/[C@@H](C)C(=O)O)[C@H]1CN[C@H](C(=O)O)[C@H]1CC(=O)O,6.75 µM (active),
CP(=O)(O)CCC(N)C(=O)O (stereo unspecified),,inactive
NCCc1cc(O)c(O)cc1O,6.82 µM (active),
CCOP(=S)(OCC)SCS(=O)C(C)(C)C (stereo unspecified),,inactive
C[n+]1ccc(-c2ccccc2)cc1,4.7 µM (active),
O=C(O)CNCP(=O)(O)O,,inactive
C#CCN(C)[C@H](C)Cc1ccccc1,,inactive
Cn1nc(C(F)(F)F)c(CS(=O)(=O)C2=NOC(C)(C)C2)c1OC(F)F,80.6 µM (active),
CCCCC(CC)COC(=O)c1cc(Br)c(Br)c(Br)c1Br (stereo unspecified),15.9 µM (active),
CC1(C)C(C=C(Cl)c2ccc(Cl)cc2)C1C(=O)OC(C#N)c1ccc(F)c(Oc2ccccc2)c1 (stereo unspecified),14.3 µM (active),
CCOP(=O)(Oc1cnc(C(C)(C)C)nc1)OC(C)C (stereo unspecified),11.4 µM (active),
CC(=O)[O-].CC(=O)[O-].O.O.O.[Pb+2],23.7 µM (active),
CC1(C)C(C=C(Cl)Cl)C1C(=O)O[C@H](C#N)c1cccc(Oc2ccccc2)c1 (stereo partly specified),5.77 µM (active),
CCOP(=O)(OCC)OC(Cl)C(Cl)(Cl)Cl (stereo unspecified),0.825 µM (active),
CCOP(=O)(OCC)SCSC(C)(C)C,49.5 µM (active),
CC1(C)[C@@H](C=C(Cl)Cl)[C@@H]1C(=O)O[C@@H](C#N)c1ccc(F)c(Oc2ccccc2)c1,,inactive
COP(=O)(OC)SCN1C(=O)c2ccccc2C1=O,,inactive
CP(=O)(O)CC[C@H](N)C(=O)O,,inactive
CC(=O)[O-].[Tl+],,inactive

# Test: UKN5_HCS_SBAD2_neurite_outgrowth: University of Konstanz (UKN) Leist Lab Neurite Outgrowth Assay in human iPSC-derived immature Dorsal Root Ganglia Neurons (UKN5) (AID 2284070; active means hit-call score of the fitted dose curve at least 0.9, where 1 is the maximum; inactive means score below 0.9)
# Conditions: actives raise or lower the signal
# Procedure, shortened: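 Cryopreserved SBAD2 peripheral neurons were seeded at 100.000 cells/cm2 in N2-S/KSR medium containing CHIR99021, SU5402 and DAPT, then exposed to compounds for 24 h. Neurite area from calcein-AM high-content imaging was fitted bidirectionally against DMSO.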
SMILES,AC50,outcome
C[n+]1ccc(-c2cc[n+](C)cc2)cc1,202 µM (active),
C/C(=C/C=C/[C@@H](C)C(=O)O)[C@H]1CN[C@H](C(=O)O)[C@H]1CC(=O)O,,inactive
CP(=O)(O)CCC(N)C(=O)O (stereo unspecified),,inactive
[O-][Cl+3]([O-])([O-])O,,inactive
C[n+]1ccc(-c2ccccc2)cc1,,inactive
CC(=O)[O-].CC(=O)[O-].O.O.O.[Pb+2],,inactive

# Test: CCTE_Shafer_MEA_dev_AB: CCTE's Alamar Blue Assay for Cytotoxicity in the Neural Network Formation Assay, Shafer Lab (AID 2284083);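 further: resazurin reduction fluorescence as viability of cultured neurons; twelve days of exposure from plating with re-dosing on DIV 5 and 9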
# Conditions: not given
# Procedure, shortened: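 Cytotoxicity companion to the developmental MEA: primary rat cortical neurons, 12-day exposure starting day 0, compound refreshed DIV 5 and 9; resazurin fluorescence, fitted against DMSO vehicle.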
SMILES,AC50,outcome
C[n+]1ccc(-c2cc[n+](C)cc2)cc1,2.34 µM (active),
C/C(=C/C=C/[C@@H](C)C(=O)O)[C@H]1CN[C@H](C(=O)O)[C@H]1CC(=O)O,,inactive
NCCc1cc(O)c(O)cc1O,9.87 µM (active),
C[n+]1ccc(-c2ccccc2)cc1,,inactive
O=C(O)CNCP(=O)(O)O,,inactive
C#CCN(C)[C@H](C)Cc1ccccc1,,inactive
Cn1nc(C(F)(F)F)c(CS(=O)(=O)C2=NOC(C)(C)C2)c1OC(F)F,68.9 µM (active),
CCCCC(CC)COC(=O)c1cc(Br)c(Br)c(Br)c1Br (stereo unspecified),15.1 µM (active),
CC1(C)C(C=C(Cl)c2ccc(Cl)cc2)C1C(=O)OC(C#N)c1ccc(F)c(Oc2ccccc2)c1 (stereo unspecified),17.1 µM (active),
CCOP(=O)(Oc1cnc(C(C)(C)C)nc1)OC(C)C (stereo unspecified),11.7 µM (active),
CC(=O)[O-].CC(=O)[O-].O.O.O.[Pb+2],24 µM (active),
CC1(C)C(C=C(Cl)Cl)C1C(=O)O[C@H](C#N)c1cccc(Oc2ccccc2)c1 (stereo partly specified),5.41 µM (active),
CCOP(=O)(OCC)OC(Cl)C(Cl)(Cl)Cl (stereo unspecified),2.24 µM (active),
CCOP(=O)(OCC)SCSC(C)(C)C,90.6 µM (active),
CC1(C)[C@@H](C=C(Cl)Cl)[C@@H]1C(=O)O[C@@H](C#N)c1ccc(F)c(Oc2ccccc2)c1,,inactive
COP(=O)(OC)SCN1C(=O)c2ccccc2C1=O,,inactive
CP(=O)(O)CC[C@H](N)C(=O)O,,inactive
CC(=O)[O-].[Tl+],,inactive

# Test: CCTE_Shafer_MEA_acute_LDH: CCTE's Lactate Dehydrogenase Assay for Cytotoxicity in the Neural Acute Assay, Shafer Lab (AID 2284086);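 further: active means LDH release rises above DMSO vehicle level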
# Conditions: not given
# Procedure, shortened: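 LDH absorbance at 490 nm in medium taken right after 40-min compound exposure; rat primary cortical neuron networks on MEA plates, days post-plating 13 or 15. Increase over DMSO baseline scored as cytotoxicity.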
row,SMILES,outcome
1,CP(=O)(O)CCC(N)C(=O)O (stereo unspecified),inactive
2,C#CCN(C)[C@H](C)Cc1ccccc1,inactive
3,CC1(C)[C@@H](C=C(Cl)Cl)[C@@H]1C(=O)O[C@@H](C#N)c1ccc(F)c(Oc2ccccc2)c1,inactive
4,CP(=O)(O)CC[C@H](N)C(=O)O,inactive
